# High-throughput results deposited in PubChem BioAssay by National Center for Advancing Translational Sciences (NCATS).
# A selection: hits, their analogues and other compounds. The true share with any hit is near 19%.
# HT1080NT lethal – kills 2HG-producing HT-1080-NT fibrosarcoma cells. HT-1080-NT fibrosarcoma viability, CellTiter-Glo ATP luminescence, 48 h. Potency, µM (series often up to 46.1 µM), usual class: cytotoxic. 1.6% of 360,000 active;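 note: NT is the 2HG producing partner of a matched IDH1 knockdown line; nearly all actives have a fitted effect of over 55% in size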
#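 Read-out is CellTiter-Glo luminescence after 10 minutes at room temperature, following 48 hours' compound treatment of HT-1080-NT cells (750 cells/well, RPMI, 5% FBS, 37 degrees C).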
# IL1B secr inh – inhibitors of inflammasome signaling (IL-1 beta secretion); 4.7% of 360,000 active; THP-1 LPS/ATP IL-1B secretion, AlphaLISA, 16 h; hits give low values; activity change, % at 57.5 µM; in the data active = activity change below about -50%; inconclusive = mostly about -30% to -49%
#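 THP-1 cells pretreated 1 hr with compounds (up to 57.5 uM final), then stimulated with LPS (250 ng/mL final) plus ATP (1.25 mM final); secreted IL-1B measured by AlphaLISA after 16 hr, decreased signal indicating inhibition.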
# DT40 TDP1 CPT – growth inhibition of DT40 Tdp1-/-;hTDP1 cells with camptothecin (screen for TDP1 inhibitors); chicken DT40 Tdp1-/-;hTDP1 cells + 20 nM CPT, ATP luminescence, 48 h; Potency, µM (highest dose often 46.2 µM), actives largely listed as inhibitors; 12% of 420,000 active; AID 686979; note: nearly all actives have a fitted effect of over 55% in size
#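 Chicken DT40 Tdp1-/- cells stably complemented with human TDP1 were seeded at 400 cells/well in medium containing 20 nM camptothecin, exposed to pin-transferred compounds, and grown at 37 °C for at least 48 hr. Viability was read as ATP luminescence.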
# HT1080 IDH1KD tx – HT-1080 IDH1 knockdown cell toxicity (counter line); HT-1080 IDH1 knockdown viability, ATP luminescence, 48 h; Potency, µM (series often up to 46.1 µM), usual class: cytotoxic; 2% of 360,000 active
#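 IDH1KD HT-1080 cells, 750/well, RPMI + 5% FBS; compound pinned after 2 h settling; 48 h, 37 °C; CellTiter-Glo luminescence; % activity normalised to DMSO and no-cell wells; curves fitted, classed by r2 and efficacy.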
# DT40 TDP1 no CPT – qHTS for Inhibitors of human tyrosyl-DNA phosphodiesterase 1 (TDP1): qHTS in cells in absence of CPT. DT40 Tdp1-/- hTDP1 cells, no CPT, ATP luminescence, 48 h. Potency, µM (doses to about 46.2 µM), most hits filed as inhibitors. 15% of 420,000 active; note: nearly all actives have a fitted effect of over 55% in size
#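 Chicken DT40 Tdp1-/- cells stably complemented with human TDP1 were seeded at 400 cells/well with DMSO in place of 20 nM camptothecin. After compound pinning, cells grew at least 48 hr at 37 °C; viability read by CellTiter-Glo luminescence.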
# Numbers stand for hits; 0 = inactive; ? = inconclusive; - = no result given; [ ] = another dose, or the depositor's remark. Unless noted, calls come from the whole dose curve; as a rule, active = well fitted curve in the direction sought with a large enough effect; inconclusive = small, poorly fitted or top-dose-only effect, or another doubt; inactive = no such curve, though single readings can be large; an effect the other way counts as inactive or inconclusive.
SMILES,HT1080NT lethal,IL1B secr inh,DT40 TDP1 CPT,HT1080 IDH1KD tx,DT40 TDP1 no CPT
CCn1cc(C(=O)N2CCc3ccccc32)c(=O)c2cc(S(=O)(=O)N3CC(C)CC(C)C3)ccc21 (configuration not stated),0,0,15µM,0,?
O=C(COc1ccccc1)NNc1c2ccccc2nc2ccccc12,0,0,?,?,13µM
COc1ccc(-c2noc(CCCCC(=O)N3CCN(c4cc(C)ccc4C)CC3)n2)cc1,0,0,4.1µM,0,2.9µM
CCCN1C(=O)c2cc(C(=O)Nc3ccc(OC)cc3OC)ccc2C1Nc1ccc(OC)cc1OC (configuration not stated),0,0,23µM,0,?
CC(=O)N1CCc2ccc(S(=O)(=O)N3CC(C)OC(C)C3)cc21 (configuration not stated),0,0,0,0,?
CCN1CCc2c(sc(-n3cccc3)c2C(CCC(C)C)NC(=O)NCCC(=O)OC)C1 (configuration not stated),-,-,?,-,25.9µM
COCCn1c(SCC(=O)Nc2ccc(F)cc2)nc2c(c1=O)SCC2,0,0,0,0,0
CN1CCc2c(sc(NC(=O)Cc3ccccc3)c2C#N)C1,0,0,0,0,0
O=C(c1ccc([N+](=O)[O-])cc1)N(Cc1ccco1)c1ccccn1,-,-,0,-,0
Cc1noc(/C=C/c2ccco2)c1S(=O)(=O)N1CCC(C(=O)N(C)Cc2ccccc2)CC1,0,?,?,0,0
Cc1c(C(=O)O/N=C(\N)c2ccccn2)cccc1[N+](=O)[O-],0,0,?,?,?
CCc1ccc(-n2c(=O)c3cccnc3n2CC(=O)Nc2cc(F)ccc2F)cc1,-,-,2.6µM,-,8.2µM
O=C(CSc1nc2ccccc2c(=O)n1Cc1ccc(F)cc1)NCc1cccs1,0,0,0,0,0
Cc1ccc2oc(C(F)(F)C(F)F)cc(=O)c2c1,0,0,0,0,0
CCCN1CCC(N2CCN(c3cccc(C(F)(F)F)c3)CC2)CC1,?,0,23µM,0,21µM
COc1ccc(/C=C2/Sc3ccc(C(=O)NCCCN4CCOCC4)cc3NC2=O)cc1OC,?,0,4.6µM,21µM,2.6µM
O=C(O)CCc1nn2c3ccccc3nc2n(Cc2ccccc2)c1=O,0,0,0,?,0
CC(C)OC(=O)c1cc(C(=O)c2cc(F)ccc2O)coc1=N,0,0,0,0,0
O=C1CN(C(=O)Cc2ccc(F)cc2)C(c2ccccc2)c2cc(Cl)ccc2N1 (configuration not stated),-,-,15µM,-,18µM
O=c1cc(CN2CCN(c3ccc(Cl)c(Cl)c3)CC2)c2ccccc2o1,0,0,0,0,15µM
c1ccc(COc2ccc(OCCCCN3CCCCC3)cc2)cc1,?,-57.9,29.1µM,0,20.6µM
C/C(=N\Nc1cc(N2CCOCC2)ncn1)c1ccccc1,0,-79.3,23.1µM,0,?
CC(C)(C)c1ccc(OCCC(=O)Nc2ccc(N3CCOCC3)cc2N2CCOCC2)cc1,?,-51,16µM,?,16µM
COc1ccc(/C=N/N(C(C)=O)c2nc(-c3ccc(C)cc3)cs2)cc1,0,?,0,0,13µM
COCCn1c(=O)[nH]c2cc(C(=O)N3CCN(c4cccc(Cl)c4)CC3)ccc2c1=O,0,0,23.1µM,0,9.2µM
SMILES,HT1080NT lethal,IL1B secr inh,DT40 TDP1 CPT,HT1080 IDH1KD tx,DT40 TDP1 no CPT
CC(=O)c1cc(-c2ccccc2)n(CCC(=O)NC(C)(C)C)c1C,0,0,0,0,0
CC(=NNC(=S)Nc1ccccc1Cl)c1ccccn1,0,-102.0,0.013µM,?,0.146µM
COc1ccccc1/C=C/C=C1\Oc2c(ccc(O)c2CN(C)C)C1=O,0,0,?,0,?
CCOC(=O)c1ccc(NC(=O)c2ccc(C)c(S(=O)(=O)N3CCOCC3)c2)cc1,?,0,?,?,23µM
COCCCn1c(=S)[nH]c2c(sc3ccccc32)c1=O,0,0,0,0,0
COc1ccc2cc(C(=O)NCc3ccc4c(c3)CCN4C(=O)c3ccc(F)cc3)[nH]c2c1,-,-,21µM,-,18µM
COCCn1c(C)cc(O)c(C(c2ccccc2)N2CCC(C)CC2)c1=O (configuration not stated),-,-,0,-,0
Cc1ccc(NC(=S)N(Cc2cccs2)Cc2cc3cccc(C)c3[nH]c2=O)cc1,0,0,21µM,0,12µM
CC(=NNC(=S)N1CC2CCC(CC2)C1)c1ccncn1,16.4µM,0,0.0366µM,?,0.0291µM
COc1cc(NS(C)(=O)=O)ccc1Nc1c2ccccc2nc2ccccc12,12µM,-105,0.21µM,16µM,0.13µM
Cc1ccc(C(=O)c2cncc(Br)c2)cc1,0,?,?,0,?
C=CC[C@@H](CC(=O)N[C@@H](CO)Cc1ccccc1)C(=O)N[C@H](COC(=O)[C@H](CC=C)CC(=O)OC(C)(C)C)Cc1c[nH]c2ccccc12,?,0,?,0,21µM
Cc1ccc(CNC(=O)C2CCCN(c3nc4c(C)cc(C)cc4s3)C2)cc1 (configuration not stated),-,-,0,-,0
OC1CCN(Cc2ccc3c(c2)CN(C/C=C/c2ccco2)CCO3)CC1,-,-,0[9.04 µM],-,0
C=CCNC(=S)N/N=C(\C)c1ccccn1,?,0,0.0103µM,?,0.0184µM
CC1(C(=O)NCc2cccc(C(F)(F)F)c2)CCN1CCc1ccccc1 (configuration not stated),?,0,?,0,?
CCn1c(C)cc(/C=C2/SC(=O)N(CC(=O)N3CCCC3)C2=O)c1C,0,0,0,0,0
COc1ccc(CNC(=O)COc2cc(O)c3c(c2)OC(C)(C)CC3=O)cc1,0,0,33µM,0,0.82µM
O=C(O)C1CCCCN1C(=O)c1cc2c(s1)CCCCC2 (configuration not stated),0[9.24 µM],0,0,0,0
